Compounds with a hit are over-represented: about 19% of the library has one in this group of screens.
TDP1 cell noCPT: qHTS for Inhibitors of human tyrosyl-DNA phosphodiesterase 1 (TDP1): qHTS in cells in absence of CPT; DT40 Tdp1-/- hTDP1 cells, no CPT, ATP luminescence, 48 h; Potency, µM (titrated, usually from 46.2 µM), for the others: top-dose activity change, negative = growth inhibition, actives largely listed as inhibitors; 420,000 compounds, 15% hits; AID 686978, 2013; also: potency is read from the fitted curve at half-maximal effect; nearly all actives have a fitted effect of over 55% in size
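Growth kinetics read by CellTiter-Glo luminescence after ≥48 hr at 37 °C. Cells: DT40 Tdp1-/- stably carrying human TDP1, 400 per well, compound exposure in the absence of CPT (DMSO vehicle).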
TDP1 cell CPT: growth inhibition of DT40 Tdp1-/-;hTDP1 cells with camptothecin (screen for TDP1 inhibitors) | chicken DT40 Tdp1-/-;hTDP1 cells + 20 nM CPT, ATP luminescence, 48 h | Potency, µM (doses to about 46.2 µM), inactives show at the highest dose activity change, negative = growth inhibition, most hits filed as inhibitors | 420,000 compounds, 12% hits | AID 686979; also: potency is read from the fitted curve at half-maximal effect; nearly all actives have a fitted effect of over 55% in size
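Cell growth measured by CellTiter-Glo luminescence after a minimum 48 h, 37 C compound exposure with 20 nM CPT in Tdp1-knockout DT40 cells stably expressing hTDP1, seeded 400/well; qHTS titration format.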
HT1080 IDH1KD tx: toxicity to HT-1080 IDH1 knockdown cells (counter line); HT-1080 IDH1 knockdown viability, ATP luminescence, 48 h; Potency, µM (series often up to 46.1 µM), for inactives: at the highest dose activity, negative = toxicity, actives largely listed as cytotoxic; 360,000 compounds, 2% hits;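 also: potency is read from the fitted curve at half-maximal effect; 0% = DMSO wells and -100% = cell-free medium wells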
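CellTiter-Glo luminescence after 48 h compound exposure at 37 degrees C of IDH1-knockdown HT-1080 cells in 5% FBS RPMI. %Activity scaled between DMSO wells and cell-free media wells, with curves fitted and assigned curve classes.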
HT1080-NT tox: kills 2HG-producing HT-1080-NT fibrosarcoma cells; HT-1080-NT fibrosarcoma viability, CellTiter-Glo ATP luminescence, 48 h; Potency, µM (doses to about 46.1 µM), for the others: top-dose activity, negative = less viability, most hits filed as cytotoxic; 360,000 compounds, 1.6% hits; AID 686970;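 also: NT is the 2HG producing partner of a matched IDH1 knockdown line; potency is read from the fitted curve at half-maximal effect; 0% = DMSO-treated cells and -100% = media-only wells without cells; nearly all actives have a fitted effect of over 55% in size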
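Luminescent CellTiter-Glo readout after 48 hours of compound exposure at 37 degrees C defined viability of HT-1080-NT cells. Activity was normalized to DMSO wells and cell-free media wells; concentration-response curves were fitted and assigned curve classes.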
IL-1B inflam inh: blocks inflammasome-driven IL-1 beta release; activity change, % at 57.5 µM; THP-1 LPS/ATP IL-1B secretion, AlphaLISA, 16 h; stronger effect = lower value; AID 743279; 360,000 compounds, 4.7% hits; in the data active = activity change below about -50%; inconclusive = mostly about -30% to -49%
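THP-1 cells pretreated 1 hr with compounds (up to 57.5 uM final), then stimulated with LPS (250 ng/mL final) plus ATP (1.25 mM final); secreted IL-1B measured by AlphaLISA after 16 hr, decreased signal indicating inhibition.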
* = called active by the depositor; [ ] = another dose, or the depositor's remark. Unless noted, calls follow the shape of the dose curve; as a rule, active = well fitted curve in the direction sought with a large enough effect; inconclusive = small, poorly fitted or top-dose-only effect, or another doubt; inactive = no such curve, though single readings can be large; an effect the other way counts as inactive or inconclusive. Unless noted, % is scaled to controls: 0 for no effect and ±100 for the full control effect.

`NCC1OC(n2cnc3c(=O)[nH]c(N)nc32)C(O)C1O` (stereo not drawn) gave TDP1 cell noCPT -5% and TDP1 cell CPT -23%.
CCN1CCN(CCOc2ccccc2-c2ccccc2)CC1 was read as TDP1 cell noCPT -24%, TDP1 cell CPT inconclusive, HT1080 IDH1KD tx -8%, HT1080-NT tox -13% and IL-1B inflam inh -15.
CC1C=CCC2C(=O)N(c3cccc(C(=O)NCc4ccccc4)c3)C(=O)C12 (stereo not drawn) was read as TDP1 cell noCPT 5%, TDP1 cell CPT -5%, HT1080 IDH1KD tx 5%, HT1080-NT tox 11% and IL-1B inflam inh 6.
Screening CCOC(=O)C1CCC(CN(Cc2ccc(OC)cc2)S(=O)(=O)c2ccc(C)cc2)CC1 (stereo not drawn) returned TDP1 cell noCPT 13µM* and TDP1 cell CPT 21µM*.
COc1cc(CSc2nnnn2-c2ccc(C)cc2)cc(OC)c1OC was read as TDP1 cell noCPT 5µM*, TDP1 cell CPT 5.8µM*, HT1080 IDH1KD tx 0%, HT1080-NT tox inconclusive and IL-1B inflam inh -77*.
For C#CCSc1nc2sc3c(c2c(=O)n1C)CCC3 the results were TDP1 cell noCPT 12%, TDP1 cell CPT -2%, HT1080 IDH1KD tx 11%, HT1080-NT tox 11% and IL-1B inflam inh -2.
Screening CSc1nnc(NC(=O)c2nc(S(=O)(=O)Cc3ccccc3F)ncc2Cl)s1 returned TDP1 cell noCPT -84%, TDP1 cell CPT 2.9µM*, HT1080 IDH1KD tx 21µM*, HT1080-NT tox inconclusive and IL-1B inflam inh -101*.
For COCc1c(C(C)C)nc(C(C)C)c(/C=C/[C@@H](O)C[C@@H](O)CC(=O)O)c1-c1ccc(F)cc1 the results were TDP1 cell noCPT 0.6µM* and TDP1 cell CPT 1.2µM*.
`Cc1c(CC(=O)O)c(=O)oc2c(C)c(OCc3ccccc3Br)ccc12` gave TDP1 cell noCPT 20%, TDP1 cell CPT -8%, HT1080 IDH1KD tx 4%, HT1080-NT tox -2% and IL-1B inflam inh -13.
Screening CCC(CC)NCc1ccc2c(c1)c1ccccc1n2CC returned TDP1 cell noCPT 26µM*, TDP1 cell CPT 18µM*, HT1080 IDH1KD tx -11%, HT1080-NT tox -20% and IL-1B inflam inh -54*.
O=C(NCc1cccc(F)c1)c1ccc(CS(=O)c2ccccc2Cl)o1 (stereo not drawn) was read as TDP1 cell noCPT 23µM* and TDP1 cell CPT 16µM*.
`CCS(=O)(=O)NCCc1csc2nc(-c3ccc(C)cc3)nn12` gave TDP1 cell noCPT inconclusive and TDP1 cell CPT 16µM*.
Screening COc1ccc(C(=O)O)cc1S(=O)(=O)N(CCc1ccccc1)Cc1ccccc1 returned TDP1 cell noCPT 30%, TDP1 cell CPT -2%, HT1080 IDH1KD tx -6%, HT1080-NT tox -2% and IL-1B inflam inh -4.
COC(=O)C1CCN(C(=O)Cc2c(OC)ccc3cc(Br)ccc23)CC1 was read as TDP1 cell noCPT inconclusive, TDP1 cell CPT 18µM*, HT1080 IDH1KD tx 3%, HT1080-NT tox 0% and IL-1B inflam inh 33.
`CCc1nc2c(OCCn3cccc3)cccn2c1N(C=O)Cc1ccc(OC)cc1` gave TDP1 cell noCPT inconclusive, TDP1 cell CPT 21µM*, HT1080 IDH1KD tx -2%, HT1080-NT tox -25% and IL-1B inflam inh -22.
CC(=O)OCCCNc1cc(Sc2ccc(Cl)cc2)c2nonc2c1[N+](=O)[O-] was read as TDP1 cell noCPT 3.7µM*, TDP1 cell CPT 2.1µM*, HT1080 IDH1KD tx 0%, HT1080-NT tox -1% and IL-1B inflam inh inconclusive.
O=C(O)COCC(=O)Nc1ccc(OCCc2ccccc2)cc1 was read as TDP1 cell noCPT 2%, TDP1 cell CPT 13%, HT1080 IDH1KD tx 1%, HT1080-NT tox 4% and IL-1B inflam inh 8.
COc1ccc(C(=O)/C=C/c2ccccc2C(F)(F)F)cc1 was read as TDP1 cell noCPT 23µM*, TDP1 cell CPT 29µM*, HT1080 IDH1KD tx inconclusive, HT1080-NT tox inconclusive and IL-1B inflam inh -73*.
`CC1CN(CCCCSc2ccc(Cl)cc2)CC(C)O1` (stereo not drawn) gave TDP1 cell noCPT inconclusive, TDP1 cell CPT 21µM*, HT1080 IDH1KD tx -4%, HT1080-NT tox -8% and IL-1B inflam inh -27.
For CCOc1ccc2ccccc2c1CNCCCN1CCOCC1 the results were TDP1 cell noCPT inconclusive, TDP1 cell CPT -4%, HT1080 IDH1KD tx -11%, HT1080-NT tox -12% and IL-1B inflam inh -25.
For O=C(Nc1ccc([N+](=O)[O-])cc1)c1cccc(S(=O)(=O)Nc2ccccn2)c1 the results were TDP1 cell noCPT inconclusive, TDP1 cell CPT -19%, HT1080 IDH1KD tx 0%, HT1080-NT tox -1% and IL-1B inflam inh 33.
`COc1ccc(C2SCC(=O)N2CCCN(C)C)cc1` (stereo not drawn) gave TDP1 cell noCPT 4%, TDP1 cell CPT 3%, HT1080 IDH1KD tx 22%, HT1080-NT tox 20% and IL-1B inflam inh 4.
Screening CCOC(=O)c1ccc(-c2cccc(-c3cc(=O)oc4cc(OC)cc(OC)c34)c2)cc1 returned TDP1 cell noCPT inconclusive, TDP1 cell CPT inconclusive, HT1080 IDH1KD tx 8%, HT1080-NT tox 1% and IL-1B inflam inh 19.
Screening O=[N+]([O-])c1cccc(COc2ccccc2CN2CCCCC2)c1 returned TDP1 cell noCPT inconclusive, TDP1 cell CPT inconclusive, HT1080 IDH1KD tx -4%, HT1080-NT tox 0% and IL-1B inflam inh -20.
`Cc1ccc2c(c1)c(=O)c(C(=O)c1ccc3c(c1)OCO3)cn2Cc1cccc(F)c1` gave TDP1 cell noCPT 16µM* and TDP1 cell CPT inconclusive.
COc1ccc(NC(=O)Cc2csc(C)n2)cc1 was read as TDP1 cell noCPT 9% and TDP1 cell CPT 1%.
Screening CC(CNC(=O)c1nnc(Cc2ccc(F)cc2)o1)c1ccccc1 (stereo not drawn) returned TDP1 cell noCPT -27% and TDP1 cell CPT inconclusive.
For COC(=O)c1[nH]c2c(c1C)C(=O)CC(c1cccc(OC)c1)C2 (stereo not drawn) the results were TDP1 cell noCPT 1.3µM*, TDP1 cell CPT 1.5µM*, HT1080 IDH1KD tx 0.92µM*, HT1080-NT tox 0.73µM* and IL-1B inflam inh 5.

Screening results as filed in PubChem BioAssay.
